The supplement of paper PMC10849652
The full data set covers some 7,900 targets. This sample favours those with a hit. About 0.6% of all pairs of compound and target were hits.

Tests used:
Assay in all cases: log2 fold change, soluble protein after heating vs DMSO (PISA); higher = thermal stabilisation; K562 cells, 10 uM, 30 min; active = over 0.2 and 3.5 SD of the protein, either way, in both replicates (recomputed)
[1] = compound: C1=CC=C(C=C1)[C@H](COC2=CC3=C(C=C2)NC(=O)N3)NC(=O)C4=CC=CN(C4=O)CC5=CC(=C(C=C5)F)F
In short: (§1)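 Values are thermal stability changes relative to control samples and are taken from duplicates. They are stated as log2 fold changes. Before quantification by TMTpro 16plex LC-MS/MS with equalised channel sums, K562 cells at 2×10^6 cells/mL were treated with 10 μM compound for 30 min, heated in aliquots for 3 min across 48°C-58°C, pooled, extracted in PBS with 0.5% NP-40 at 4°C, and centrifuged at 21,000xg for 90 min to give the soluble supernatant.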

[2] = compound: CC1=C(SC2=C1C(=N[C@H](C3=NN=C(N32)C)CC(=O)N)C4=CC=C(C=C4)Cl)C
In short: as §1

[3] = compound: CC1=C2C(=CC=C1)N=C(N(C2=O)C3=CC=CC=C3C)CN4C=NC5=C(N=CN=C54)N
In short: as §1

[4] = compound: Cc1sc2c(c1C)C(c1ccc(Cl)cc1)=N[C@@H](CC(=O)OC(C)(C)C)c1nnc(C)n1-2
In short: as §1

[5] = compound: c1ccc([C@@H]2C[C@H]2NC2CCNCC2)cc1
In short: as §1

Measured: log2 fold change

FAM122A (UniProt Q96E09)
inactive: [1] 0.008 | [2] -0.055 | [3] -0.022 | [4] 0.158 | [5] 0.083

EDC3 (UniProt Q96F86)
UniProt Q96F86, sequence (Q96F86 whole entry, looked up): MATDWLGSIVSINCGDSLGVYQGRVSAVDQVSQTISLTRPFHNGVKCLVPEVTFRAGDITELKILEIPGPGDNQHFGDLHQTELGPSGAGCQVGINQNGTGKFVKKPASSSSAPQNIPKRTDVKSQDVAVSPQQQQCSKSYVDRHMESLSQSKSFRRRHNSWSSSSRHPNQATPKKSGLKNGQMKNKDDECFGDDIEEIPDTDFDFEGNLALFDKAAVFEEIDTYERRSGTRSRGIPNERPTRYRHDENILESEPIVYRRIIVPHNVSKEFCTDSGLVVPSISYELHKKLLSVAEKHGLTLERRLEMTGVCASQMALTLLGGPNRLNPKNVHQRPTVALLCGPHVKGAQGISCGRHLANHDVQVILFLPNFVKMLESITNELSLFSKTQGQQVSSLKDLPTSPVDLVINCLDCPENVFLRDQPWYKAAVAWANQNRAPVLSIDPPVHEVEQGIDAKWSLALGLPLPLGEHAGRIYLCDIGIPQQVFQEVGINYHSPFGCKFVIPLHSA
inactive: [1] -0.198 | [2] 0.12 | [3] 0.019 | [4] 0.063 | [5] 0.026

EIF4G3 isoform 3 (UniProt O43432)
inactive: [1] -0.021 | [2] 0.021 | [3] 0.184 | [4] 0.038 | [5] -0.06

EFL1 (UniProt Q7Z2Z2)
inactive: [1] -0.042 | [2] 0.051 | [3] 0.083 | [4] 0.008 | [5] -0.017

CTSH (UniProt P09668)
inactive: [1] 0 | [2] -0.046 | [3] -0.038 | [4] -0.035 | [5] 0.055

EXOSC10 (UniProt Q01780)
inactive: [1] 0.162 | [2] 0.184 | [3] 0.284 | [4] 0.03 | [5] -0.041

CYBA (UniProt P13498)
UniProt P13498, sequence (P13498 whole entry, looked up): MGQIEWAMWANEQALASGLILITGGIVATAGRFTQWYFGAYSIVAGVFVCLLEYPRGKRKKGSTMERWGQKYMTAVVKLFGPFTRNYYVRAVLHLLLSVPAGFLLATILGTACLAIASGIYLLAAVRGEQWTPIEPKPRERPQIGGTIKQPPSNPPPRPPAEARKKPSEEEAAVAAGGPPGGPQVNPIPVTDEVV
inactive: [1] 0.007 | [2] 0.034 | [3] -0.013 | [4] 0.027 | [5] 0.031

DHX36 (UniProt Q9H2U1)
inactive: [1] 0.037 | [2] -0.087 | [3] -0.094 | [4] 0.091 | [5] 0.015

FADS1, A0A0A0MR51
inactive: [1] -0.051 | [2] 0.026 | [3] 0.026 | [4] -0.005 | [5] -0.038

DYNC1I2 isoform 5 (UniProt Q13409)
inactive: [1] 0.019 | [2] 0.021 | [3] -0.006 | [4] -0.033 | [5] -0.019

ESS2 (UniProt Q96DF8)
UniProt Q96DF8, sequence (Q96DF8 whole entry, looked up): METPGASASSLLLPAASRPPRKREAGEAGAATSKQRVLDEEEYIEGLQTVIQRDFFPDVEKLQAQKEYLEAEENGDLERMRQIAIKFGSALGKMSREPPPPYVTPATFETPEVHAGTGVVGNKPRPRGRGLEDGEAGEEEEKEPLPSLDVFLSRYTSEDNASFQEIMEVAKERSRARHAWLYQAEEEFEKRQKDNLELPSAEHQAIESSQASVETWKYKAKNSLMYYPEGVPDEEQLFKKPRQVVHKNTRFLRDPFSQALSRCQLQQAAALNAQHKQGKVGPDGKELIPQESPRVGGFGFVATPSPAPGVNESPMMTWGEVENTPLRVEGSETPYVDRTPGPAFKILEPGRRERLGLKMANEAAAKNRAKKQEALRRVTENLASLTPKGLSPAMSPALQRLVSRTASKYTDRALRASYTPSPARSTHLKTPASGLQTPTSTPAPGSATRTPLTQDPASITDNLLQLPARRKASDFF
inactive: [1] 0.04 | [2] -0.06 | [3] -0.096 | [4] 0.018 | [5] 0.075

DPH5 isoform 5 (UniProt Q9H2P9)
inactive: [1] -0.025 | [2] 0.054 | [3] 0.092 | [4] -0.009 | [5] 0

ELOC (UniProt Q15369)
UniProt Q15369, sequence (Q15369 whole entry, looked up): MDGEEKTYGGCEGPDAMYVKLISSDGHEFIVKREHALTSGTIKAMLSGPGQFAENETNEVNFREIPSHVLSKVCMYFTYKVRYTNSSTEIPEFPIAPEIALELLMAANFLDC
inactive: [1] 0.024 | [2] 0.151 | [3] 0.132 | [4] -0.066 | [5] -0.07

FAM117A (UniProt Q9C073)
inactive: [1] -0.004 | [2] 0.057 | [3] 0.027 | [4] 0.01 | [5] 0.012

CYP51A1 (UniProt Q16850)
UniProt Q16850, sequence (Q16850 whole entry, looked up): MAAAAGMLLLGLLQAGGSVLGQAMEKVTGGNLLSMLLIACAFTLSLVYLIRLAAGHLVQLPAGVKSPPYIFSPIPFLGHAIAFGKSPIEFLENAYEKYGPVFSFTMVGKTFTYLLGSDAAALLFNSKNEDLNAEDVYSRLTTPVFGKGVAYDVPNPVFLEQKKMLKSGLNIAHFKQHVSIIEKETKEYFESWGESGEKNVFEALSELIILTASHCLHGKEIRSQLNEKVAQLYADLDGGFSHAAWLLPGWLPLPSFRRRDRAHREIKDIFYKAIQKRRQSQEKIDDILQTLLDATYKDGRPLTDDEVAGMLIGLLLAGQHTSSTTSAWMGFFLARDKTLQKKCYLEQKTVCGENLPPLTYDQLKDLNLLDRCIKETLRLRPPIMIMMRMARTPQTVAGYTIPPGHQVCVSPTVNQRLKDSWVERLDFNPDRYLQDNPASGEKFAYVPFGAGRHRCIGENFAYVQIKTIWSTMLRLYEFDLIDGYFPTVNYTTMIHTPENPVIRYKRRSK
inactive: [1] -0.096 | [2] 0.055 | [3] -0.037 | [4] -0.01 | [5] -0.001

EGLN1 (UniProt Q9GZT9)
inactive: [1] 0.055 | [2] 0.06 | [3] 0.013 | [4] 0.008 | [5] 0.019

EEF1G isoform 2 (UniProt P26641)
UniProt P26641, sequence (P26641 whole entry, looked up): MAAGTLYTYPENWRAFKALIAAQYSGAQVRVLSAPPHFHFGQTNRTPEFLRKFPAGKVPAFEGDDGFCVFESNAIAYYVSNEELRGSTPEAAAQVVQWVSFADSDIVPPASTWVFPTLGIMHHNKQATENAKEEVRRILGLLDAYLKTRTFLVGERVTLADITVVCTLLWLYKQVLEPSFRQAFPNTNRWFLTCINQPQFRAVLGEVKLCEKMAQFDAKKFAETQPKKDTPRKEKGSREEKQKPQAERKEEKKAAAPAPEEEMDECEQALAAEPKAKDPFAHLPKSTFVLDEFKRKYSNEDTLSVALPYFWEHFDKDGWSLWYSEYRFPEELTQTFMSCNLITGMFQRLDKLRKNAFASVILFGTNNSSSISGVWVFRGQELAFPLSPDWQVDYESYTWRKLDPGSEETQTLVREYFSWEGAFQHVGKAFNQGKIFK
inactive: [1] -0.068 | [2] 0.005 | [3] -0.049 | [4] -0.001 | [5] -0.006

EIF2S3 (UniProt P41091)
UniProt P41091, sequence (P41091 whole entry, looked up): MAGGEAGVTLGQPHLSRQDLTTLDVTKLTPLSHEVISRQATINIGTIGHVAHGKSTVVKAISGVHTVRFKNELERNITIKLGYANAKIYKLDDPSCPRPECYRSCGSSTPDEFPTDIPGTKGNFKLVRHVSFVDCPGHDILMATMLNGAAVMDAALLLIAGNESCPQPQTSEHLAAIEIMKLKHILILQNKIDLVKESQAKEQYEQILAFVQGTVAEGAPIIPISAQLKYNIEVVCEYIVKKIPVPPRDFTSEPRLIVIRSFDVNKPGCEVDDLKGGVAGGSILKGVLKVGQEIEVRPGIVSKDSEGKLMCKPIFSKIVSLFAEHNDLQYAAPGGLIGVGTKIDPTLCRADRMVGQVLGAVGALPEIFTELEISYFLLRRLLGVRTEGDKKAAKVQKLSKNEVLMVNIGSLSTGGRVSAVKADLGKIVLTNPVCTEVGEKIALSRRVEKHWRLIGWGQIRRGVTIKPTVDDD
inactive: [1] 0.008 | [2] -0.023 | [3] -0.017 | [4] 0.054 | [5] -0.002

ERLIN2 (UniProt O94905)
inactive: [1] -0.025 | [2] -0.048 | [3] -0.038 | [4] 0.006 | [5] -0.044

DTWD1 (UniProt Q8N5C7)
inactive: [1] -0.051 | [2] -0.011 | [3] 0.152 | [4] -0.056 | [5] 0.07

EXOC1 (UniProt Q9NV70)
inactive: [1] -0.095 | [2] 0.021 | [3] 0.121 | [4] 0.027 | [5] -0.075

EGR1 (UniProt P18146)
inactive: [1] 0.034 | [2] 0.241 | [3] -0.097 | [4] 0.705 | [5] 0.07

DHPS (UniProt P49366)
UniProt P49366, sequence (P49366 whole entry, looked up): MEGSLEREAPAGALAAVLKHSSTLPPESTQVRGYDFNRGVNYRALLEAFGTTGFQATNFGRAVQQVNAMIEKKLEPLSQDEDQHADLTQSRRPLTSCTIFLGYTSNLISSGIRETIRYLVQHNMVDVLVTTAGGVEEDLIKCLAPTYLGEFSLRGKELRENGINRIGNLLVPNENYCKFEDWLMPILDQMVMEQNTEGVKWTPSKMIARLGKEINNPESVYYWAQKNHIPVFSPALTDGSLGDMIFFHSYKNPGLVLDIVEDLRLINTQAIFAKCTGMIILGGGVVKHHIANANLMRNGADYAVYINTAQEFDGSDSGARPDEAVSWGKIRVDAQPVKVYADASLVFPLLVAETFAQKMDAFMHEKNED
inactive: [1] -0.014 | [2] 0.013 | [3] -0.014 | [4] 0.013 | [5] 0.081

EXOC5 (UniProt O00471)
UniProt O00471, sequence (O00471 whole entry, looked up): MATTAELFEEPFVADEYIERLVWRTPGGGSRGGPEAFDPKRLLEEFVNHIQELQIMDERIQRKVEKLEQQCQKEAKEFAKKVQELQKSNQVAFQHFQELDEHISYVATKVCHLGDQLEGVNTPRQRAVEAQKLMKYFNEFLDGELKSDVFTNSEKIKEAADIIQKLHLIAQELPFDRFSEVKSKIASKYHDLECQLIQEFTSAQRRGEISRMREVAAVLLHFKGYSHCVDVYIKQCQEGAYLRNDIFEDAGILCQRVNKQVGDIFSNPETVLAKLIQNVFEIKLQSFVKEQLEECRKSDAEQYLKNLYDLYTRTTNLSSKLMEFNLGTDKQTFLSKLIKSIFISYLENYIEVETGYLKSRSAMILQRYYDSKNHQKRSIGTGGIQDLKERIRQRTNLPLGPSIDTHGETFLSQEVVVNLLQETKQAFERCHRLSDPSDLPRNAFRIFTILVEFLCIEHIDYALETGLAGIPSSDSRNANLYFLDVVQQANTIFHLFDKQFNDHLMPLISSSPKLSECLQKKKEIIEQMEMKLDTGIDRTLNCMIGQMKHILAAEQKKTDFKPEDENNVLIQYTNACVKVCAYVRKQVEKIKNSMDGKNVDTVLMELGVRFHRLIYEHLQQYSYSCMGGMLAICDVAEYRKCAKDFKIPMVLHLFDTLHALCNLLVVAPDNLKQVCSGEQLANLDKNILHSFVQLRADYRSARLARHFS
inactive: [1] -0.069 | [2] -0.006 | [3] 0.07 | [4] 0.066 | [5] -0.018

CTSV (UniProt O60911)
inactive: [1] -0.02 | [2] -0.087 | [3] 0.021 | [4] -0.065 | [5] 0.005

DCTPP1 (UniProt Q9H773)
UniProt Q9H773, sequence (Q9H773 whole entry, looked up): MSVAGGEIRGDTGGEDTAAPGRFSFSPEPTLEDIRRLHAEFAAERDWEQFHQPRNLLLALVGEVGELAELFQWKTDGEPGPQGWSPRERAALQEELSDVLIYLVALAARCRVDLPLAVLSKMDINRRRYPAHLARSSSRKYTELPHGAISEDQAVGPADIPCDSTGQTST
inactive: [1] 0.022 | [2] 0.029 | [3] -0.015 | [4] -0.043 | [5] 0.009

EED, A0A5F9ZI63
inactive: [1] 0.002 | [2] 0.011 | [3] 0.03 | [4] -0.029 | [5] -0.006

DPP8 (UniProt Q6V1X1)
UniProt Q6V1X1, sequence (Q6V1X1 whole entry, looked up): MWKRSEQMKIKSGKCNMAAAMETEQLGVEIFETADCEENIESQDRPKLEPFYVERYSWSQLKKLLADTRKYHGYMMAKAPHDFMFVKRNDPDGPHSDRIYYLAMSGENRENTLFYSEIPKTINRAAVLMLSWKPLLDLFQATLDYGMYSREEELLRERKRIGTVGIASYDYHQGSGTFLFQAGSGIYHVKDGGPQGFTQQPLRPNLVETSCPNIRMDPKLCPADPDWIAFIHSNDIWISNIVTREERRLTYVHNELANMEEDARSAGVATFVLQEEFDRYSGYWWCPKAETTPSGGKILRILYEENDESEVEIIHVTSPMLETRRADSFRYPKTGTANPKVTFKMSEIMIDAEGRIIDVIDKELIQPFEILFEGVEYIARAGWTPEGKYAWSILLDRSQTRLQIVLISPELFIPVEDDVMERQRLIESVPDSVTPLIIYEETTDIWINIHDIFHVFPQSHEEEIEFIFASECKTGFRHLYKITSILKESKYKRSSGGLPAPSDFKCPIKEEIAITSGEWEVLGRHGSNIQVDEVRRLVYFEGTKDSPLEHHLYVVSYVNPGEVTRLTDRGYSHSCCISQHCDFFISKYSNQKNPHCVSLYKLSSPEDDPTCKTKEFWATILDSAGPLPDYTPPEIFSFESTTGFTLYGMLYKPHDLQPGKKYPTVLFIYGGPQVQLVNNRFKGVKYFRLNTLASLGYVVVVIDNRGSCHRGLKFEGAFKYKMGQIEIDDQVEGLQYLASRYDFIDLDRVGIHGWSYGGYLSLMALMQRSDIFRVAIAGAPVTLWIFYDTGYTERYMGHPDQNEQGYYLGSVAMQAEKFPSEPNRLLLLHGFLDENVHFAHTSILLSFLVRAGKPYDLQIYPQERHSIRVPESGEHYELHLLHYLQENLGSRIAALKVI
inactive: [1] -0.112 | [2] 0.029 | [3] 0.145 | [4] -0.033 | [5] 0.005

DPYSL2 (UniProt Q16555)
inactive: [1] -0.012 | [2] 0.072 | [3] 0.093 | [4] 0.01 | [5] 0.014

EIF4G1 isoform 8 (UniProt Q04637)
inactive: [1] -0.074 | [2] -0.016 | [3] -0.036 | [4] 0.135 | [5] -0.002

DCAF16 (UniProt Q9NXF7)
inactive: [1] 0.06 | [2] 0.056 | [3] 0.079 | [4] 0.032 | [5] -0.032

FADS3 (UniProt Q9Y5Q0)
inactive: [1] 0.027 | [2] 0.023 | [3] 0.026 | [4] 0.025 | [5] -0.007

EEF1B2 (UniProt P24534)
inactive: [1] -0.037 | [2] -0.002 | [3] 0.036 | [4] 0.026 | [5] -0.034

DIAPH1 (UniProt O60610)
inactive: [1] -0.073 | [2] -0.027 | [3] 0.026 | [4] 0.049 | [5] -0.018

CTSL (UniProt P07711)
inactive: [1] -0.017 | [2] -0.07 | [3] 0.015 | [4] 0.031 | [5] 0.104

ESYT1 isoform 2 (UniProt Q9BSJ8)
inactive: [1] -0.063 | [2] -0.046 | [3] 0.018 | [4] 0.008 | [5] -0.046

FAM118A (UniProt Q9NWS6)
inactive: [1] -0.079 | [2] 0.05 | [3] -0.102 | [4] -0.021 | [5] 0.003

EXOC6 (UniProt Q8TAG9)
inactive: [1] -0.088 | [2] -0.006 | [3] 0.072 | [4] 0.031 | [5] -0.069
